Compound activity: PubChem BioAssay, National Center for Advancing Translational Sciences (NCATS)
D3 antag – D3 dopamine receptor (human) antagonism | P35462 | D3R cells, DiscoveRx beta-arrestin luminescence, antagonist mode; active compounds read low | max response, negative = inhibition, % | actives 2.5% (n = 360,000) | AID 652054; in the data active = max response below about -50%; inconclusive = no clear call, values can overlap the other calls
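Cells plated overnight at 1500 cells/well, then exposed to library compounds with dopamine controls for 90 minutes at 37 degrees C. DiscoveRx reagent added for 30–60 minutes at room temperature; luminescence read, quantitative HTS format.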
D1 antag – antagonists of human D1 dopamine receptor. activity change, negative = inhibition, % at 10 µM. HEK293 TREx D1 cells, calcium flux, dopamine EC80; active compounds read low. P21728. actives 3.2% (n = 360,000); in the data active = activity change below about -30%
Target sequence (P21728 whole entry, looked up): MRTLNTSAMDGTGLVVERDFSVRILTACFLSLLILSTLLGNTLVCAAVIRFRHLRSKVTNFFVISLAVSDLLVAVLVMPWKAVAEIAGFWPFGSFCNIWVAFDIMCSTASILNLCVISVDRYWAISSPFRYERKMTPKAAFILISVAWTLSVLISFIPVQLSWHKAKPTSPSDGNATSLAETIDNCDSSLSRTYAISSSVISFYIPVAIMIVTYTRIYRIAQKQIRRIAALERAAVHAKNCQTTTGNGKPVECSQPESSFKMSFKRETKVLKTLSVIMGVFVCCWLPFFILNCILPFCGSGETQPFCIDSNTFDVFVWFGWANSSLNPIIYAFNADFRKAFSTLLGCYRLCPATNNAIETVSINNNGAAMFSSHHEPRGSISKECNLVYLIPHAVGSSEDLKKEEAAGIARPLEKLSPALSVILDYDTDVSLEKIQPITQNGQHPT
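Allosteric or orthosteric antagonism assessed as attenuation of the calcium response to EC80 dopamine, added 180 s after compound, in induced HEK293 Trex D1 cells loaded with no-wash calcium dye.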
D1 ag – activates the human D1 dopamine receptor | P21728 | HEK293 T-REx D1 cells, calcium flux, agonist mode | AID 504660 | actives 1% (n = 360,000) | activation, % at 2 µM; in the data active = activation above about 30%
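Inducible HEK293 T-REx D1 cells, force-coupled to calcium signalling, were plated at 4000 cells/well with tetracycline and held overnight at 30 C. After no-wash calcium dye loading, compound-evoked calcium rise over 180 s flagged agonists.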
D3 ag – D3 dopamine receptor (human) agonism; D3R DiscoveRx beta-arrestin cells, luminescence, 90 min; max activation, %; actives 0.58% (n = 410,000); in the data active = max activation above about 30%
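Cells at 1500/well, incubated overnight, then treated with pinned compounds (dopamine as control) for 90 min at 37 degrees C. DiscoveRx reagent added for 30 - 60 minutes at room temperature; luminescence read.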
D1 PAM – potentiators of human D1 dopamine receptor; HEK293 TREx D1 cells, calcium flux, dopamine EC20 potentiation; P21728; actives 0.036% (n = 360,000); potentiation, % at 10 µM; AID 504651; in the data active = potentiation above about 30%
Each line names hits and unclear results; the compound was inactive in the other large screens. The list is not random: actives were taken first. Their share in the collection is about 6%.

O=c1oc(Cl)c(Cl)c2ccccc12	D3 antag -74
CC(OC(=O)c1cccc(S(=O)(=O)Nc2cccc(C(F)(F)F)c2)c1)C(=O)Nc1ccc2c(c1)OCCO2 (stereo not drawn)	D1 antag -36.1
Cn1nnc2c(N3CCN(c4ccccc4F)CC3)ncnc21	none (no result: D3 antag, D1 antag)
O=S(=O)(c1ccc2ccccc2c1)n1nc(-c2ccco2)nc1NCc1cccc(Cl)c1	D1 antag -42 (no result: D3 antag)
CCOC(=O)C1CCN(Cc2ccc3ccccc3c2)CC1	D3 antag -74.9
Fc1ccc(-n2ncc3c(NCCCn4ccnc4)ncnc32)cc1	none (no result: D3 antag)
CCC(=O)Nc1ccc2nc(SCCOc3ccc(C)cc3OC)sc2c1	none (no result: D3 antag)
COc1cc(OC)cc(C(=O)Nc2ccc3oc(-c4ccc(Cl)cc4)nc3c2)c1	none (no result: D3 antag)
CCC(C)c1ccc(O)c(NC(=S)NC(=O)c2cccnc2)c1 (stereo not drawn)	D3 antag -63
CCOc1ccccc1/C=N/NC(=O)c1cccc(S(=O)(=O)N2CCOCC2)c1	D3 antag -63
O=C(Cc1ccccc1)NCC(=O)OCC(=O)c1ccc(Cl)c([N+](=O)[O-])c1	none
COc1cccc2c1C(=O)c1c(O)c3c(c(O)c1C2=O)C[C@@](O)(C(=O)CO)C[C@@H]3O[C@H]1C[C@H](N)[C@H](O[C@@H]2CCCCO2)[C@H](C)O1	none (no result: D3 antag, D1 antag, D1 ag, D1 PAM)
CC(Oc1ccccc1F)C(=O)NCC1(N2CCOCC2)CCCCC1 (stereo not drawn)	none (no result: D3 antag)
CCCCCOc1ccc(C2c3c(oc4ccccc4c3=O)C(=O)N2c2nc(C)c(C)s2)cc1OCC (stereo not drawn)	none (no result: D3 antag)
CCSc1nc(-c2ccco2)ccc1C#N	D3 antag -54
CSc1nc(SCC(=O)NCc2ccco2)c2c3c(sc2n1)CN(C)CC3	none (no result: D1 antag, D1 ag, D1 PAM)
CN(CCOc1ccc(Br)cc1)CC(O)c1ccccc1 (stereo not drawn)	none
CC(C)(C)C1CCc2c(sc(NC(=O)c3cc4ccccc4c(=O)o3)c2C(N)=O)C1 (stereo not drawn)	none (no result: D3 antag)
Cc1cccc(C)c1OCC(=O)Nc1c(C(=O)c2ccccc2)oc2ccccc12	none (no result: D3 antag)
Cc1cc(N2CCN(C(C(=O)NC3CCCC3)c3ccc(F)cc3)CC2)c2ccccc2n1 (stereo not drawn)	none (no result: D1 antag, D1 ag, D1 PAM)
CC(=O)N(Cc1ccc(F)cc1)C1=C(NCCc2ccccc2)C(=O)c2ccccc2C1=O	D3 antag -54
CCCn1c(SC(C(=O)Nc2cc(C)ccc2OC)c2ccccc2)nc2ccccc2c1=O (stereo not drawn)	D1 antag -96
CCCOc1ccc(/C=C/C(=O)Nc2sc(C)c(C)c2C(=O)OCC)cc1OC	none (no result: D3 antag)
COCCn1nnnc1C(c1cc2cccc(C)c2[nH]c1=O)N1CCN(c2ccccc2F)CC1 (stereo not drawn)	D3 antag -53.5
CCN(CC)CCNC(=O)c1c(C)oc2ncnc(N3CCOCC3)c12	none (no result: D3 antag)
CN(C)S(=O)(=O)c1cccc(NC(=O)CCCSc2ccccc2)c1	none
CCN1CCN(c2sc(S(=O)(=O)CC)nc2S(=O)(=O)c2ccc(Cl)cc2)CC1	D3 antag -105 (no result: D1 antag, D1 ag, D1 PAM)
CCOC(=O)/C(C#N)=C/c1c(N2CCN(c3ccccc3)CC2)nc2ccccn2c1=O	none
O=C1CC(NNC(=O)c2ccc(Br)cc2)C(=O)N1 (stereo not drawn)	none
O=C(OCCN1CCCCC1)c1cc2ccccc2o1	D3 antag -66
S=c1[nH]nc(COc2ccc3ccccc3c2)o1	D3 antag -62
O=S(=O)(Nc1cccc2ncccc12)c1cccs1	D3 antag -69
COCCOC(=O)c1c(C)nc(SCC(=O)Nc2cccc3ccccc23)c(C#N)c1-c1ccco1	D3 antag -65 (no result: D1 antag)
O=C(c1ccc(-n2cncn2)c([N+](=O)[O-])c1)N1CCN(S(=O)(=O)c2ccc(Br)cc2)CC1	none
O=C(NCc1ccccc1CN1CCCC1)c1ccc(Cl)c(S(=O)(=O)N2CCCC2)c1	D3 antag -50, D1 antag -51
Clc1cc(Br)ccc1OCCN1CCOCC1	D3 antag inconclusive
c1ccc(-c2nc(N3CCOCC3)c3ccccc3n2)nc1	D1 antag -34
CCCC[C@]12Cc3ccccc3C(O1)c1c(c3ccccc3oc1=O)O2	none (no result: D3 antag, D3 ag)
COc1cc([N+](=O)[O-])cc(/C=N/NC(=O)C(C)Nc2ccccc2C)c1O (stereo not drawn)	D3 antag -98
COc1cc(/C=C/c2ccc3cccc(O)c3n2)ccc1O	D3 antag -51.9
NC(=O)[C@@H]1CCCN1C(=O)[C@H](Cc1cnc[nH]1)NC(=O)[C@@H]1CCC(=O)N1	none (no result: D3 antag, D1 antag, D1 ag, D1 PAM)
CCCCOc1ccccc1CC1C(=O)Nc2ccc(Br)cc21 (stereo not drawn)	none (no result: D3 antag, D3 ag)
CCOC(=O)c1c(C)sc2c1N(C(=O)CCl)c1cc(Cl)ccc1S2	D3 antag -60
COc1ccccc1N1CCN(CC(=O)c2c(N)n(C)c(=O)n(C)c2=O)CC1	none
c1ccc(-c2nc(N3CCCCCC3)c3ccccc3n2)nc1	D3 antag -127
OCc1ccc(-c2cccc3nccn23)cc1	none (no result: D1 antag, D1 ag, D1 PAM)
O=C1C(Cl)=C(Nc2ccccc2)C(=O)c2ccccc21	D3 antag -74, D1 antag -58
Cc1cc(C)cc(N(CC(=O)NC2CCCCC2)C(=O)CCC(=O)Nc2cc(C)ccn2)c1	none
Cc1csc(NC(=O)C2(C)CCN2C(=O)C(C)C)c1C#N (stereo not drawn)	none (no result: D1 antag, D1 ag, D1 PAM)
COc1ccc(Cl)cc1NC(=O)CSc1nc2sccc2c(=O)[nH]1	none
Cc1noc(C)c1C(=O)OCC(=O)c1ccc[nH]1	none
COCC(=O)NC1CCN(CC(=O)Nc2ccc(OC)cc2[N+](=O)[O-])CC1	D1 antag -38
COc1ccc(OC)c(/C=C/c2ccc3cccc(O)c3n2)c1	none (no result: D3 antag, D3 ag)
Cc1ccccc1OCCCCn1c(CCNC(=O)C(C)(C)C)nc2ccccc21	none (no result: D3 antag)
Cc1cc(F)ccc1-c1cc(C(=O)Nc2ccccc2)[nH]n1	D3 antag -85 (no result: D1 antag, D1 ag, D1 PAM)
CCc1cccc(C)c1NC(=O)c1cnn(-c2ccc(F)cc2)c1-n1cccc1	none (no result: D3 antag)
CC1(c2ccc(OC(F)F)cc2)NC(=O)N(CC(=O)Nc2cccnc2Cl)C1=O (stereo not drawn)	D1 antag -62, D1 ag 73
O=C(Cn1nc2ccccc2n1)N/N=C/c1cc(Cl)cc([N+](=O)[O-])c1O	D3 antag -83
COc1ccc(NC(=O)Nc2nc(C)cc(C)n2)c(OC)c1	D1 antag -34
OC(c1ccc(F)c(F)c1)c1nc(-c2csc3ccccc23)cs1 (stereo not drawn)	none (no result: D1 antag, D1 ag, D1 PAM)
